Results taken from PubChem BioAssay AID893 (National Center for Advancing Translational Sciences (NCATS), 2007).
Among all 75,000 compounds or so, about 5,700 (7.6%) were called active. Another 7% or so got no clear call; they are omitted. Calls come from the whole dose curve; as a rule, active = well fitted inhibition curve with a large enough effect; inconclusive = small, poorly fitted or top-dose-only effect; inactive = no such curve, though single readings can be large or run the other way. Only a selection was taken, and actives are over-represented in it overall.

What follows are compounds tested against 3-hydroxyacyl-CoA dehydrogenase type-2 (Homo sapiens) (UniProt Q99714) (assay: qHTS Assay for Inhibitors of HSD17B4, hydroxysteroid (17-beta) dehydrogenase 4). Conditions: recombinant HSD17B10, NADH fluorescence kinetic; series mostly up to 57.1 µM; activity change, negative = inhibition: at the top concentration.
How it was run: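 20 nM HADH2, pH 9.0 Tris/Tween; cpd preinc 15 min RT; start w/ 1 mM NAD+ + 90 uM b-hydroxybutyryl-CoA; kinetic fluor ex360/em450 q30s x 4 min; delta last-first.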
% is set by controls: 0 for no effect and ±100 for the full control effect; potency is the fitted concentration of half-maximal effect.
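Note: the protocol describes HADH2 (HSD17B10) and not the HSD17B4 of the title; nearly all actives have a fitted effect of over 70% in size.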

| SMILES | activity change, negative = inhibition | Potency |
| --- | --- | --- |
| COCCn1c(=O)c(-c2ccc(OC)cc2)nc2cnc(Oc3cccc(Cl)c3)nc21 | -646% [at 57.1 µM, above what the read-out allows, likely interference] (inactive) | – |
| Cc1ccc2nc(NC3=NCN(CCc4ccccc4)CN3)nc(C)c2c1 | 3.14% (inactive) | – |
| CCOC(=O)CSc1nnc(CNc2ccc(F)cc2)o1 | -11.8% (inactive) | – |
| Nc1ncc(-c2cc3ccccc3oc2=O)s1 | -2.43% (inactive) | – |
| COc1ccc(C(=O)NC(=O)CSc2nnc(-c3ccco3)n2-c2ccccc2)cc1 | -19.2% (inactive) | – |
| CC(C)CN1CCc2nc(-c3ccccc3)c3c(c2C1)COC(C)C3 (stereo not drawn) | -2.26% [at 11.4 µM] (inactive) | – |
| COC(C)(C)[C@]12CC(O)(C(C)C)ON1[C@H]1CCCCC1N2O (stereo partly drawn) | 8.36% (inactive) | – |
| CC1(C)CN=C(N2CCN(c3ncnc4sc5c(c34)CCCC5)CC2)S1 | – | inactive |
| C=CCOC(=O)C(C(C)=O)C(NC(=O)OC)c1ccccc1 (stereo not drawn) | 10.6% [at 11.4 µM] (inactive) | – |
| CC(=O)Nc1ccc(-c2cn3cccnc3n2)cc1 | – | 10 µM (active) |
| N[C@H](C(=O)O)c1ccc(C(=O)O)c(O)c1 | – | 39.8 µM (active) |
| CC(C)c1ccc(-c2nn[nH]n2)cc1 | 5.91% (inactive) | – |
| CC(C)Cn1c(N)c(C(=O)NCc2cccs2)c2nc3ccccc3nc21 | – | 15.8 µM (active) |
| Cc1ccc2c(C(=O)CN3CCCC3)c(C)[nH]c2c1 | 0.156% (inactive) | – |
| CCOC(=O)CSC1=C(C#N)C(c2sccc2C)CC(=O)N1 (stereo not drawn) | 14.8% (inactive) | – |
| CCOC(=O)c1cc(C)sc1NC(=O)C1CCC1 | -15.9% (inactive) | – |
| CCOC(=O)C1=C(CC)Nc2ccccc2N=C1NC(=O)c1cccc(S(=O)(=O)N2CCCC2)c1 | -10.6% (inactive) | – |
| O=C(Nc1ccccc1)N[C@H]1C[C@H](C(=O)O)Nc2cc(Cl)cc(Cl)c21 | -2.74% (inactive) | – |
| C[C@@H]1O[C@@H](O[C@@H]2[C@@H](O)[C@H](OCCc3ccc(O)c(O)c3)O[C@H](CO[C@@H]3O[C@H](CO)[C@@H](O)[C@H](O)[C@H]3O)[C@H]2OC(=O)/C=C/c2ccc(O)c(O)c2)[C@H](O)[C@H](O)[C@H]1O | – | 2 µM (active) |
| Cc1c(CN2CCC(C)CC2)c(=O)n(-c2ccccc2)n1C | 0.527% (inactive) | – |
| O=C(CCCOc1ccccc1)Nc1cccc(C(=O)O)c1 | -10.7% (inactive) | – |
| CCOC(=O)CSC1=C(C#N)C(c2ccco2)C(C(=O)OCc2ccccc2)=C(C)N1 (stereo not drawn) | 32.8% (inactive) | – |
| Cc1cnc(NC(=O)CSc2nnc(-c3ccccc3)n2Cc2ccccc2)s1 | -0.936% (inactive) | – |
| CC(C)(O)CCC(O)[C@@](C)(O)C1CC[C@]2(O)C3=CC(=O)C4CC(O)C(O)C[C@]4(C)C3CC[C@]12C (stereo partly drawn) | 3.96% (inactive) | – |
| O=C(C(Cc1ccccc1)n1cccc1)N1CCN(C2CCCCC2)CC1 (stereo not drawn) | -2.66% (inactive) | – |
| CN1CCC(CNC(=O)c2ccc(-n3c(=O)c(=O)[nH]c4ccccc43)cc2)CC1 | -9.01% (inactive) | – |

| SMILES | activity change, negative = inhibition | Potency |
| --- | --- | --- |
| CCOC(=O)CN1C(=O)C(O)(CC(=O)c2ccccn2)c2ccccc21 (stereo not drawn) | -5.79% (inactive) | – |
| Cc1cc(C)c2nc3c(c([C@H](O)[C@@H]4CCCCN4)c2c1)CC/C3=C/c1ccc(Cl)cc1 | 9.81% [at 11.4 µM] (inactive) | – |
| O=C1c2cccc3cccc(c23)N1CN1CCN(c2ccccn2)CC1 | 2.8% (inactive) | – |
| CCOc1ccc2nc(NC(=O)CSc3nc4c(c(=O)n(C)c(=O)n4C)n3CC)sc2c1 | -2.72% (inactive) | – |
| COc1ccccc1NC(=O)CSc1nc2sc(C)c(C)c2c(=O)n1Cc1ccco1 | -11.5% (inactive) | – |
| COc1ccc(S(=O)(=O)N2CCCC(C(=O)N3CCN(C)CC3)C2)cc1C (stereo not drawn) | 10.7% (inactive) | – |
| CCCOc1cccc(C(=O)Nc2nnn(CCC)n2)c1 | 11.2% (inactive) | – |
| c1ccc(CSc2nnc(-c3ccco3)c(-c3ccco3)n2)cc1 | – | 10 µM (active) |
| CCOc1ccc(S(=O)(=O)n2ccnc2)c2ccccc12 | -4.92% (inactive) | – |
| C[C@@H]1O[C@@H](OC[C@H]2O[C@@H](Oc3c(-c4cccc(O)c4O)oc4cc(O)cc(O)c4c3=O)[C@H](O)[C@@H](O)[C@@H]2O)[C@H](O)[C@H](O)[C@H]1O | -17.4% (inactive) | – |
| CN1CCc2c(sc3c2c(NCc2ccco2)nc2nnnn23)C1 | – | 31.6 µM (active) |
| COc1cccc(-c2nc(S(=O)(=O)c3ccccc3)c(N3CCOCC3)o2)c1 | -22.1% (inactive) | – |
| CCOC(=O)CSc1nnc(-c2ccco2)n1C | 2.61% (inactive) | – |
| CNC(=O)C1(C)C=CC2(CCCCC2)N1C(C)=O (stereo not drawn) | 5.61% (inactive) | – |
| CC(=O)c1c(N2CCOCC2)nc(=S)n(Cc2ccccc2)c1C | 6.31% (inactive) | – |
| CCOc1ccc(-c2nnc3ccc(SC)nn23)cc1 | -6.07% (inactive) | – |
| COc1ccc2[nH]c3ccc(OC)cc3c2c1 | – | 25.1 µM (active) |
| C/C=C/C=C/C(=O)O | 7.5% (inactive) | – |
| O=C1c2ccccc2C(=O)N1CCc1nn[nH]n1 | -12.7% (inactive) | – |
| Oc1ccc(O)c2c(O)cccc12 | – | 12.6 µM (active) |
| C=CCOC(=O)c1ccccc1C(=O)OCC=C | 1.8% (inactive) | – |
| CCn1c(=N)c(C(=O)NCCCOC)cc2c(=O)n3cccc(C)c3nc21 | – | 31.6 µM (active) |
| Cc1ccc(Cc2cncc(O)c2)cc1S(=O)(=O)O | -3.12% (inactive) | – |
| Cc1cc(=O)oc(C)c1C(=O)Nc1cnc2ccccc2c1 | -0.842% (inactive) | – |
| Cc1ccc(-n2ncc3c2ncn2nc(-c4ccco4)nc32)c(C)c1 | – | 25.1 µM (active) |
| Cc1ccc2cc(C#N)c(SCC(=O)NCC3CCCO3)nc2c1C (stereo not drawn) | 12% (inactive) | – |

| SMILES | activity change, negative = inhibition | Potency |
| --- | --- | --- |
| CCOC(=O)c1cc2cc(C)ccc2[nH]1 | -29.8% (inactive) | – |
| CCC(=O)Nc1ccc2c(c1)nc(CCN1CCN(C)CC1)n2C | 5.81% (inactive) | – |
| O=C(CN(CC1CCCO1)C(=O)CNS(=O)(=O)c1ccccc1)NCc1ccccc1 (stereo not drawn) | 3.8% (inactive) | – |
| CC(=O)OCC1OC(C#Cc2ccccc2Cl)C=CC1OC(C)=O (stereo not drawn) | -6.58% [at 11.4 µM] (inactive) | – |
| O=C(CN1CCN(S(=O)(=O)c2ccc(F)cc2)CC1)Nc1ccccc1F | -0.0846% (inactive) | – |
| COc1ccc(NC(=O)CN2CCN(S(=O)(=O)c3ccc(F)cc3)CC2)cc1Cl | 10.4% (inactive) | – |
| CCCN(CCC)CCNC(=O)c1cc2c(C)nc3ccccc3c2o1 | -25.7% (inactive) | – |
| COc1cccc(N(CC(=O)Nc2cccc(N(C)S(C)(=O)=O)c2)S(C)(=O)=O)c1 | 8.68% (inactive) | – |
| CCCNC(=O)OC[C@@H]1O[C@H](c2ccccc2)C=C[C@@H]1Oc1ccc(OC)cc1 | -0.586% [at 11.4 µM] (inactive) | – |
| CCCOC(=O)c1[nH]c2c(c1C)C(=O)CC(c1cc(OC)c(OC)c(OC)c1)C2 (stereo not drawn) | 7.46% (inactive) | – |
| C=CCn1c(C(C)NC(=O)CC)nc2ccccc21 (stereo not drawn) | -4.61% (inactive) | – |
| COc1ccc(OC)c(CNC(=O)CCc2nc(-c3cccs3)no2)c1 | 4.41% (inactive) | – |
| Cc1c(C(=O)NCCN2CCOCC2)sc2nc(-c3ccc(F)cc3)cn12 | 6.66% (inactive) | – |
| O=C(Nc1ccccc1F)C1C2C=CC3(O2)C1C(=O)N(c1cccnc1)C3C(=O)NC1CCCCC1 (stereo not drawn) | -2.23% (inactive) | – |
| Cc1cccn2c(=O)c3cc(C(=O)N4COCC4(C)C)n(C)c3nc12 | – | 7.94 µM (active) |
| CCOC(=O)c1nc(N)sc1C(=O)OCC | 4.19% (inactive) | – |
| CCCCN(CC)CCCNC(=O)CS(=O)(=O)Cc1nc(-c2cccc(OC)c2)oc1C | -8.92% (inactive) | – |
| COCCn1nnnc1C(c1cc2ccc(OC)cc2[nH]c1=O)N1CCc2ccccc2C1 (stereo not drawn) | -12% (inactive) | – |
| O=C(CCCN1C(=O)C2C3C=CC(C3)C2C1=O)N1CCN(c2ccccc2)CC1 (stereo not drawn) | -2.22% (inactive) | – |
| Cc1cccc2cc(CN(Cc3ccc4c(c3)OCO4)Cc3nnnn3C3CCCC3)c(=O)[nH]c12 | -9.43% (inactive) | – |
| CCCCOc1ccc(-c2ncc(C(=O)OCC)c(N)n2)cc1 | – | 31.6 µM (active) |
| Cc1cc(C(=O)OCC(=O)c2c(N)n(C)c(=O)n(C)c2=O)c(C)o1 | 7.96% (inactive) | – |
| Cc1ccc2nc(-c3ccccc3)cc(C(=O)O)c2c1 | -22.3% (inactive) | – |
| Cc1ncn(C23CC4CC(CC(O)(C4)C2)C3)n1 | 12.4% (inactive) | – |
| Cc1noc(NS(=O)(=O)c2ccc(NC(=O)C34CCC(CC3)C4)cc2)c1C | 8.81% (inactive) | – |
| Cc1ccc(S(=O)(=O)N2CCC(C(=O)OCC(=O)N3CC(=O)Nc4ccccc43)CC2)cc1 | 9.91% (inactive) | – |

| SMILES | activity change, negative = inhibition | Potency |
| --- | --- | --- |
| CN(C)CCOC(=O)C(c1ccccc1)C1(O)CCCC1 (stereo not drawn) | 3.1% (inactive) | – |
| Cc1cc(C)c2c(n1)nn1c(N3CCN(c4cccc(Cl)c4)CC3)cc(C)nc21 | – | 3.16 µM (active) |
| COCCNCCOCCOc1cccc(OC)c1 | 4.86% (inactive) | – |
| CCCCn1c(SCC(=O)NCC2CCCO2)nc2ccc(N3CCOCC3)cc2c1=O (stereo not drawn) | – | 31.6 µM (active) |
| Oc1ccccc1CNCc1ccccc1O | -0.327% [at 11.4 µM] (inactive) | – |
| O=C(c1ccc(O)cc1)c1ccc(C(=O)O)c(C(=O)O)c1 | -7.84% (inactive) | – |
| COc1ccccc1N1CCN(C[C@@H]2CN3C(=O)N(C)c4ccccc4C3=N2)CC1 | -1.78% (inactive) | – |
| O=C(Nc1c(C(=O)N2CCCCC2)cnn1-c1ccccc1)c1ccco1 | 6.7% (inactive) | – |
| COc1cccc(C(=O)c2cc3ccc(O)cc3oc2=O)c1 | -11% (inactive) | – |
| Cc1nc2ccccc2c(=O)n1CCCn1ccnc1 | 2.75% (inactive) | – |
| COCCCNC(=O)COc1cc(C)c(Cl)c(C)c1 | 0.176% (inactive) | – |
| CC(=O)N(CC1CCCO1)C1(C(=O)NC2CCCC2)CCCCC1 (stereo not drawn) | 11.9% (inactive) | – |
| CC(=O)OC1CCC2(O)CC1(C)CCC1C2CC1(C)C (stereo not drawn) | -5.12% (inactive) | – |
| CC(C)[C@H]1CC[C@@H](C)C[C@H]1O | 19.7% (inactive) | – |
| COC(=O)c1ccc(C2NC(=O)NC(C)=C2C(=O)N(C)C)cc1 (stereo not drawn) | -0.293% (inactive) | – |
| CCOc1cc(C2C(C(=O)OC)=CN(C3CCCC3)C=C2C(=O)OC)cc(Br)c1O | – | 25.1 µM (active) |
| O=C(NC1CCCCC1)c1ccc2c(=O)n(CC3CCCO3)c(=O)[nH]c2c1 (stereo not drawn) | – | 31.6 µM (active) |
| O=C(c1ccccc1)N1CCN(C(=O)N2CCCCC2)CC1 | 3.89% (inactive) | – |
| O=C(Nc1nncs1)c1ccccc1NS(=O)(=O)c1cccs1 | – | 25.1 µM (active) |
| Nc1ccc(-c2nnc(-c3ccc(-c4ccccc4)cc3)o2)cc1 | – | 5.01 µM (active) |
| CNC(=O)CSc1nnc(CCc2ccccc2)n1-c1ccccc1 | -5.46% (inactive) | – |
| COCCn1c(=O)[nH]c2cc(C(=O)NCc3cccnc3)ccc2c1=O | – | 31.6 µM (active) |
| COc1ccc2[nH]cc(CCNc3cc(-c4ccccc4CN(C)C)ncn3)c2c1 | 17.2% (inactive) | – |
| COCCn1c(-c2ccc(OC)c(OC)c2)nc2ccccc21 | – | 25.1 µM (active) |
| CC(C)[C@H](CO)Nc1nc(Nc2cc(N)cc(Cl)c2)c2ncn(C(C)C)c2n1 | -27.3% (inactive) | – |
